According to paper PMC7862700, “An all-to-all approach to the identification of sequence-specific readers for epigenetic DNA modifications on cytosine”:

Assays:
Assay in all cases: DAPPL (digital affinity profiling via proximity ligation, sequencing); 10 mM Tris-HCl pH 7.5, 50 mM NaCl, 1 mM DTT, 4% glycerol, room temperature, 30 min; GST-TFs on glutathione beads, 16-mer random dsDNA library, 0.1% formaldehyde crosslink after washing; high values mean tight binding
FEV = target: T1, FEV (Homo sapiens, UniProt Q99581 1-238); settings: protein: recombinant; tags: N-terminal GST; dsDNA, one strand shown
T1 sequence: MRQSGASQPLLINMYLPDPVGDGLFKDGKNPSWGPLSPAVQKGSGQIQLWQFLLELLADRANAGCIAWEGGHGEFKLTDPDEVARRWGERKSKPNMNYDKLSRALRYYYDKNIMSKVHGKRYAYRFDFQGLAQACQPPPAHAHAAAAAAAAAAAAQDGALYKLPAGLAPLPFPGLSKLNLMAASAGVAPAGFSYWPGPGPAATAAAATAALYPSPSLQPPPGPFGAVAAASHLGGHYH
In short: (§1)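 The binding signal reported is, for every hexamer, its read frequency for a factor over its read frequency for the tag-only sample. Reads came from pools of yeast-expressed, GST-fused human transcription factors on glutathione beads, barcoded with DNA and mixed with that sample, which were incubated with 200 nmole of a random double-stranded 16-mer DNA library in Tris/NaCl/DTT/glycerol buffer at room temperature for 30 min. After washing, the pools were crosslinked with 0.1% formaldehyde, proximity-ligated with BsaI/T4 ligase for 1 h at 37 °C, PCR-amplified and sequenced on an Illumina NextSeq500.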

ETV5 = ETV5 (Homo sapiens, UniProt P41161 1-510); settings: protein: recombinant; tags: N-terminal GST; dsDNA, one strand shown
In short: as §1

HSF1 = HSF1 (Homo sapiens, UniProt Q00613 1-529); settings: protein: recombinant; tags: N-terminal GST; chain copies: 3; dsDNA, one strand shown
In short: as §1

SPIC = target: T2, SPIC (Homo sapiens, UniProt Q8N5J4 1-248); settings: protein: recombinant; tags: N-terminal GST; dsDNA, one strand shown
T2 sequence: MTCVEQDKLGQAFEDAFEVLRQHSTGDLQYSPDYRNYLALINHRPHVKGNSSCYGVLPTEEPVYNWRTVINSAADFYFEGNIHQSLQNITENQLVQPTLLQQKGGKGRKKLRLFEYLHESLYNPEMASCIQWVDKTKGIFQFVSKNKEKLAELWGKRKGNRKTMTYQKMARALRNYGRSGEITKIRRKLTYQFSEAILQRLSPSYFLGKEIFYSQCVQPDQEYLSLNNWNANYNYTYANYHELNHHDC
In short: as §1

ELF4 = ELF4 (Homo sapiens, UniProt Q99607 1-663); settings: protein: recombinant; tags: N-terminal GST; dsDNA, one strand shown
In short: as §1

ETV2 = target: T3, ETV2 (Homo sapiens, UniProt O00321 1-342); settings: protein: recombinant; tags: N-terminal GST; dsDNA, one strand shown
T3 sequence: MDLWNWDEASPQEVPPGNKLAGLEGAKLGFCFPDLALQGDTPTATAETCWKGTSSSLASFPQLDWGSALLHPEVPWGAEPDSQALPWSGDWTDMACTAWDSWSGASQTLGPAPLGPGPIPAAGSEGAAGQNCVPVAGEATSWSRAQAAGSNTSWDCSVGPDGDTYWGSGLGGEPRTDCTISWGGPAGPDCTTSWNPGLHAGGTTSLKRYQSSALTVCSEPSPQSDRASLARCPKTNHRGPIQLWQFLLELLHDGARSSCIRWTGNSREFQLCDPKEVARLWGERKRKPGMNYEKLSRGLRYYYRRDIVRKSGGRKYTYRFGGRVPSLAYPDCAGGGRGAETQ
In short: as §1

CRX = CRX (Homo sapiens, UniProt O43186 1-299); settings: protein: recombinant; tags: N-terminal GST; dsDNA, one strand shown
In short: as §1

ETV1 = ETV1 (Homo sapiens, UniProt P50549 1-477); settings: protein: recombinant; tags: N-terminal GST; dsDNA, one strand shown
In short: as §1

ERF = target: T4, ERF (Homo sapiens, UniProt P50548 1-548); settings: protein: recombinant; tags: N-terminal GST; dsDNA, one strand shown
T4 sequence: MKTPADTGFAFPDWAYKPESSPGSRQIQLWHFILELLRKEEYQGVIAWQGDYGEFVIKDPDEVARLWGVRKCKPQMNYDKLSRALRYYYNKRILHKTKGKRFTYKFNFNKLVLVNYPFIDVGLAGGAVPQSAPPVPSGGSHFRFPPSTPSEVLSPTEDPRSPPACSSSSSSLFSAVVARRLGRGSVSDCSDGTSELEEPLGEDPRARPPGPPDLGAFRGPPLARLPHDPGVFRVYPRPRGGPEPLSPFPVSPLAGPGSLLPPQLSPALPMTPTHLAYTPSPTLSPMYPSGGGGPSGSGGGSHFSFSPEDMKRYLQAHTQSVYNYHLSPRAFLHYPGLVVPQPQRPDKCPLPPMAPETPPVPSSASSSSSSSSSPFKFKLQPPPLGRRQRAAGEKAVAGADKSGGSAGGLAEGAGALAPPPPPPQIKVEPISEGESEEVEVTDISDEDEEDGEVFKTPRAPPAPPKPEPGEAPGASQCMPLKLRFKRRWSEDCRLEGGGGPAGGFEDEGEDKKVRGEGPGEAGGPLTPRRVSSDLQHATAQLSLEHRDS
In short: as §1

ETV3L = target: T5, ETV3L (Homo sapiens, UniProt Q6ZN32 1-361); settings: protein: recombinant; tags: N-terminal GST; dsDNA, one strand shown
T5 sequence: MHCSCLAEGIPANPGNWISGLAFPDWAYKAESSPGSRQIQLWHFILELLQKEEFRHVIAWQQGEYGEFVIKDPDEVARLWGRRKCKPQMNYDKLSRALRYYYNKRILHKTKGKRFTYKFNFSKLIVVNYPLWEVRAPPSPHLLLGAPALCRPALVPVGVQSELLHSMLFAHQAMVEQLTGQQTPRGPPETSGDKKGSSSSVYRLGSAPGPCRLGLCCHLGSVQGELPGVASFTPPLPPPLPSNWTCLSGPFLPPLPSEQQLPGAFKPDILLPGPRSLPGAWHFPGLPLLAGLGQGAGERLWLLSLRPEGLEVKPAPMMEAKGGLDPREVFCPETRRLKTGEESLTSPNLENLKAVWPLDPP
In short: as §1

ETS2 = target: T6, ETS2 (Homo sapiens, UniProt P15036 1-469); settings: protein: recombinant; tags: N-terminal GST; dsDNA, one strand shown
T6 sequence: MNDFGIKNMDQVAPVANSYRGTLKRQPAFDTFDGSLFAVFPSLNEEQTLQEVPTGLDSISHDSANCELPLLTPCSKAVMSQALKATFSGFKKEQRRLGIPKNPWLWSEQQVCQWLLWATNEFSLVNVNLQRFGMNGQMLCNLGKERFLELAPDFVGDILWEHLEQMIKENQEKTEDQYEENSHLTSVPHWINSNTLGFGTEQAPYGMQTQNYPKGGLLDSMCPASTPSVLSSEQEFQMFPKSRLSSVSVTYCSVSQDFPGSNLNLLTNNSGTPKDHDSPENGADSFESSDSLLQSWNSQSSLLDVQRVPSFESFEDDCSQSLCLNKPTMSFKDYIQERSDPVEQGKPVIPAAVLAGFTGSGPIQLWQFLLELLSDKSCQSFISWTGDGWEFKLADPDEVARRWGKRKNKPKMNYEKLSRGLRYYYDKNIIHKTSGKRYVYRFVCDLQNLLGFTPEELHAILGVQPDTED
In short: as §1

SPDEF = target: T7, SPDEF (Homo sapiens, UniProt O95238 1-335); settings: protein: recombinant; tags: N-terminal GST; dsDNA, one strand shown
T7 sequence: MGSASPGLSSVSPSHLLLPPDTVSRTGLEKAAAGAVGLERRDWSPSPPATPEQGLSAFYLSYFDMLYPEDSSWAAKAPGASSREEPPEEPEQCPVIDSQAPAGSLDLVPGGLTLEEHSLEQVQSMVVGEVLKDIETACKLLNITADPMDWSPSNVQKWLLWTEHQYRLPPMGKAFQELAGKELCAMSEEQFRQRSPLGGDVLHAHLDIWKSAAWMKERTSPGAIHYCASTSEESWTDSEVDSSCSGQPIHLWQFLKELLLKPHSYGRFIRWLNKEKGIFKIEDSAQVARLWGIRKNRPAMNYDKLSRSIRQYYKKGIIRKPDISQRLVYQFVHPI
In short: as §1

ETV7 = target: T8, ETV7 (Homo sapiens, UniProt Q9Y603 1-341); settings: protein: recombinant; tags: N-terminal GST; dsDNA, one strand shown
T8 sequence: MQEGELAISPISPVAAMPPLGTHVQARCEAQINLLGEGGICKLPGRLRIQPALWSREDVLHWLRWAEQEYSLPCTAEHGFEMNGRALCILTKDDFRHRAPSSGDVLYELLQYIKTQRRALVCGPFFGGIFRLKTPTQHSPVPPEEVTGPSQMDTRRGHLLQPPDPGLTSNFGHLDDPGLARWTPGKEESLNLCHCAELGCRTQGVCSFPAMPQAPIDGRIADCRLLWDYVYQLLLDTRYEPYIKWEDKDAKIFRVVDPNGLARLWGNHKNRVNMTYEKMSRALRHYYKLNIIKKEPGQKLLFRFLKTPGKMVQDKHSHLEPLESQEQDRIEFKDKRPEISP
In short: as §1

ELF5 = target: T9, ELF5 (Homo sapiens, UniProt Q9UKW6-2 1-255); settings: protein: recombinant; tags: N-terminal GST; dsDNA, one strand shown
T9 sequence: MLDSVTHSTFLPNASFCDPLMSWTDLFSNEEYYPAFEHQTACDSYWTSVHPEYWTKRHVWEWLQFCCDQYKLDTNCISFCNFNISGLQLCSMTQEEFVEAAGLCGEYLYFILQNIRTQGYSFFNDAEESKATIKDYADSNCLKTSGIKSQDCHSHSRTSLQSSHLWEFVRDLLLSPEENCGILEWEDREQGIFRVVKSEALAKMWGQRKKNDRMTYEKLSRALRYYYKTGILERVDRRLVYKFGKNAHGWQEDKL
In short: as §1

ETV3 = target: T10, ETV3 (Homo sapiens, UniProt P41162-2 1-143); settings: protein: recombinant; tags: N-terminal GST; dsDNA, one strand shown
T10 sequence: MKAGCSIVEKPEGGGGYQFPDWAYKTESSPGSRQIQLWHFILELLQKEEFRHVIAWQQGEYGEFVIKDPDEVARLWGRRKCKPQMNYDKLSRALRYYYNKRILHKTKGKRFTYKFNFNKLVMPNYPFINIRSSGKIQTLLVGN
In short: as §1

ETV6 = ETV6 (Homo sapiens, UniProt P41212 1-452); settings: protein: recombinant; tags: N-terminal GST; dsDNA, one strand shown
In short: as §1

ELF3 = target: T11, ELF3 (Homo sapiens, UniProt P78545 1-371); settings: protein: recombinant; tags: N-terminal GST; dsDNA, one strand shown
T11 sequence: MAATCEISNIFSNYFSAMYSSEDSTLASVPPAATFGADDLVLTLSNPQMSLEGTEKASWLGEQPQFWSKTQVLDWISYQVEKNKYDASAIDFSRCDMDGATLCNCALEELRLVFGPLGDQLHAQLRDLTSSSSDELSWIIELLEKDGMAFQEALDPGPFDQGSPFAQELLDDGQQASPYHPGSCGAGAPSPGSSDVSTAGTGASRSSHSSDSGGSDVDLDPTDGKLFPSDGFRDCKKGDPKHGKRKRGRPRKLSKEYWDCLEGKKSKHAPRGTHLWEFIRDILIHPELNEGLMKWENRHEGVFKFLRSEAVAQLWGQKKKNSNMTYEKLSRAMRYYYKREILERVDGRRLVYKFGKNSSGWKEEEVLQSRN
In short: as §1

ELF4, sequence (Q99607 whole entry): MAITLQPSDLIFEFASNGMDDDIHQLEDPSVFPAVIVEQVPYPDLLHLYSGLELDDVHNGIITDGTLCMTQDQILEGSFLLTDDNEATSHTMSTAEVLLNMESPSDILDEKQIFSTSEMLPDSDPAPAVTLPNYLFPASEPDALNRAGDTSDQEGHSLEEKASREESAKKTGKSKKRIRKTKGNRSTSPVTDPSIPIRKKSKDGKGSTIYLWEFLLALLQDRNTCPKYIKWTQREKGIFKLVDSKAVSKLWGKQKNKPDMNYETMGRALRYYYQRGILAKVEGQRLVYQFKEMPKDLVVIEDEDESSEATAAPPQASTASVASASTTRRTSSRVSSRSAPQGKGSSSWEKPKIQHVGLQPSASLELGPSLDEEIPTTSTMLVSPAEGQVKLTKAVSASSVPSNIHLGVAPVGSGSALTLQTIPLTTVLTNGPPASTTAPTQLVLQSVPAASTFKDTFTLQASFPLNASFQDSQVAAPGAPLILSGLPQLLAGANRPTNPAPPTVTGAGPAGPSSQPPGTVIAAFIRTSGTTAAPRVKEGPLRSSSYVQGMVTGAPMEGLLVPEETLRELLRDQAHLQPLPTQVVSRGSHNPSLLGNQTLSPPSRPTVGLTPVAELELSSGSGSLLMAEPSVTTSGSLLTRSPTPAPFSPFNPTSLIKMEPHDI
HSF1, sequence (Q00613 whole entry): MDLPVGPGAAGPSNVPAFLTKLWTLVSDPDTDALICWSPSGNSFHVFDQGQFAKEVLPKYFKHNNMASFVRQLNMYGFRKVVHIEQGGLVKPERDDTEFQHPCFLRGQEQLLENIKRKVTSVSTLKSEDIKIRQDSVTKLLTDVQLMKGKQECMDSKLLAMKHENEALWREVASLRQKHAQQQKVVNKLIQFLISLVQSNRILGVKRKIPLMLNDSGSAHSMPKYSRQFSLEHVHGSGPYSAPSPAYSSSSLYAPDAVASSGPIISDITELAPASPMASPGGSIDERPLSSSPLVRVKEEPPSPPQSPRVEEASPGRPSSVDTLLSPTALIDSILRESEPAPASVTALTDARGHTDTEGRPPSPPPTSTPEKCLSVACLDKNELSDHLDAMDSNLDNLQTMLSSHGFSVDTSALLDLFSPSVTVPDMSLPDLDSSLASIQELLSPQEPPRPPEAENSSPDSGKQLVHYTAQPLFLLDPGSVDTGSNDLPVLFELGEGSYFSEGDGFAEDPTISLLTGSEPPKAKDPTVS
ETV1, sequence (P50549 whole entry): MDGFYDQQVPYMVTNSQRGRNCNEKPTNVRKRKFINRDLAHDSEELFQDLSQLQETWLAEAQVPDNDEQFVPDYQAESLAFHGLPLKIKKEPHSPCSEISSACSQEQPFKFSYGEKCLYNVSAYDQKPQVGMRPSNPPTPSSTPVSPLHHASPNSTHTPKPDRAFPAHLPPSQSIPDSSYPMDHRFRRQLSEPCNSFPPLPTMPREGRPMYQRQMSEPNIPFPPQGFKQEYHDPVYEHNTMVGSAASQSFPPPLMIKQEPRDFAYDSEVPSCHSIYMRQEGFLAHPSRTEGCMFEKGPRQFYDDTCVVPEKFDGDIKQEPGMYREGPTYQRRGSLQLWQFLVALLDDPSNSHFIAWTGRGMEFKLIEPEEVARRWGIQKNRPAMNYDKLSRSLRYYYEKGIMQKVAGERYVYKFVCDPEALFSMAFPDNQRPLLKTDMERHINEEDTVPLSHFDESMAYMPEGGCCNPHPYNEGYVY
ETV6, sequence (P41212 whole entry): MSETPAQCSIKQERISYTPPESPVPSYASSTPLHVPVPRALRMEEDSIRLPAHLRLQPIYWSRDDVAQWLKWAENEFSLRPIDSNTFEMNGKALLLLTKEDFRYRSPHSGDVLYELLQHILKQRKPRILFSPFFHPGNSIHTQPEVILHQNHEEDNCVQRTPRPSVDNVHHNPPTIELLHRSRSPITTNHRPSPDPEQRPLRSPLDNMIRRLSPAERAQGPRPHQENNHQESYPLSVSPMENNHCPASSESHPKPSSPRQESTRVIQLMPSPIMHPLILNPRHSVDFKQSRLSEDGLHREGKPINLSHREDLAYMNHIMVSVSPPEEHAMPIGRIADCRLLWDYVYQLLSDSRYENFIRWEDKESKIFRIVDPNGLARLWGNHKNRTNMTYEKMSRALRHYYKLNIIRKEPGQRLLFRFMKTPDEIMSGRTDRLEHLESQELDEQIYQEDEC
ETV5, sequence (P41161 whole entry): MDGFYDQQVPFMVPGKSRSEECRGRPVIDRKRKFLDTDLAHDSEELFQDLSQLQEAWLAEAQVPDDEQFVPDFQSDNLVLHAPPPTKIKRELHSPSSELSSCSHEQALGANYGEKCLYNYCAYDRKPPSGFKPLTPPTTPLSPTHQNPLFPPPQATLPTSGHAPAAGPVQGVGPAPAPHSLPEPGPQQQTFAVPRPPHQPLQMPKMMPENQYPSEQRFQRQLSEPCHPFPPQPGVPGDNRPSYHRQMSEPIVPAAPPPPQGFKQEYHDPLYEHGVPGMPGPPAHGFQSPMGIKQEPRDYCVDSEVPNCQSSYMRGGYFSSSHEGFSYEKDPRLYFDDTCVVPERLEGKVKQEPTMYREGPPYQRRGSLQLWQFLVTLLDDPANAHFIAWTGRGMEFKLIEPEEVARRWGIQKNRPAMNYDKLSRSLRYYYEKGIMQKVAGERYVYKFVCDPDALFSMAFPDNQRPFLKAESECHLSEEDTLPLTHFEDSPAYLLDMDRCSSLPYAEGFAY
CRX, sequence (O43186 whole entry): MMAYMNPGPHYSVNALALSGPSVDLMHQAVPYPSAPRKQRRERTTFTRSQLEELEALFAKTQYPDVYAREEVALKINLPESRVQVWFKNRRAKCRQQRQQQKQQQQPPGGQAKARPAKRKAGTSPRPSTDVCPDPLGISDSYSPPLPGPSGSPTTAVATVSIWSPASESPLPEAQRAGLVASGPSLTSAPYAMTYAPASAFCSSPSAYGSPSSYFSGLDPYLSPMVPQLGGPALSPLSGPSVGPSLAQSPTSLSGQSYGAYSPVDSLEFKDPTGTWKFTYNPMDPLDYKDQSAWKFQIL

Sequence | binding signal (FEV) | binding signal (ETV5) | binding signal (HSF1) | binding signal (SPIC) | binding signal (ELF4) | binding signal (ETV2) | binding signal (CRX) | binding signal (ETV1) | binding signal (ERF) | binding signal (ETV3L) | binding signal (ETS2) | binding signal (SPDEF) | binding signal (ETV7) | binding signal (ELF5) | binding signal (ETV3) | binding signal (ETV6) | binding signal (ELF3)
AGATGA | 1.01 fold enrichment (6-mer frequency, TF over GST control) | 1.11 fold enrichment (6-mer frequency, TF over GST control) | 1.24 fold enrichment (6-mer frequency, TF over GST control) | 1.14 fold enrichment (6-mer frequency, TF over GST control) | 1.12 fold enrichment (6-mer frequency, TF over GST control) | 1.17 fold enrichment (6-mer frequency, TF over GST control) | 1.21 fold enrichment (6-mer frequency, TF over GST control) | 1.1 fold enrichment (6-mer frequency, TF over GST control) | 1.18 fold enrichment (6-mer frequency, TF over GST control) | 1.01 fold enrichment (6-mer frequency, TF over GST control) | 1.05 fold enrichment (6-mer frequency, TF over GST control) | 1.14 fold enrichment (6-mer frequency, TF over GST control) | 1.15 fold enrichment (6-mer frequency, TF over GST control) | 1.05 fold enrichment (6-mer frequency, TF over GST control) | 1.1 fold enrichment (6-mer frequency, TF over GST control) | 1.13 fold enrichment (6-mer frequency, TF over GST control) | 
GGAACA | 1.01 fold enrichment (6-mer frequency, TF over GST control) | 1.16 fold enrichment (6-mer frequency, TF over GST control) | 1.32 fold enrichment (6-mer frequency, TF over GST control) | 1.1 fold enrichment (6-mer frequency, TF over GST control) | 1 fold enrichment (6-mer frequency, TF over GST control) | 1.11 fold enrichment (6-mer frequency, TF over GST control) |  | 1.08 fold enrichment (6-mer frequency, TF over GST control) | 1.01 fold enrichment (6-mer frequency, TF over GST control) | 1.07 fold enrichment (6-mer frequency, TF over GST control) | 1.08 fold enrichment (6-mer frequency, TF over GST control) | 1.15 fold enrichment (6-mer frequency, TF over GST control) | 1.03 fold enrichment (6-mer frequency, TF over GST control) | 1.28 fold enrichment (6-mer frequency, TF over GST control) | 1.14 fold enrichment (6-mer frequency, TF over GST control) | 1.02 fold enrichment (6-mer frequency, TF over GST control) | 1.09 fold enrichment (6-mer frequency, TF over GST control)
